Assay outcomes from PubChem.
Shown are actives, neighbours in structure and some others; about 5.3% of the full set was active somewhere.
LASV entry inh – qHTS for Inhibitors of binding or entry into cells for Lassa Virus | Lassa virus pseudotype entry inhibition, cell reporter | Potency, µM (doses to about 37.9 µM), actives largely listed as inhibitors | actives 1.2% (n = 300,000) | AID 540256, 2011; calls by dose curve; tested in HEK293 cells; further: nearly all actives have a fitted effect of over 50% in size
HCV inh – qHTS Assay for Inhibitors of Hepatitis C Virus (HCV); Potency, µM (doses to about 41.8 µM), usual class: inhibitors; Huh7.5.1 HCVcc-Cre infection, luciferase reporter, 44 h; AID 651820, 2012; actives 3.4% (n = 340,000); active means well fitted inhibition curve with a large enough effect; inconclusive means small, poorly fitted or top-dose-only effect, or another doubt; inactive means no such curve, though single readings can be large or run the other way
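Reporter virus HCVcc-Cre (~0.5 moi) infects cells exposed to compound; seeding density 1,000 cells/well with 4 h settling beforehand. Luminescence, 15 sec read, taken 44 h post-infection following a 15 min RT substrate incubation.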
Marburg entry inh – qHTS for inhibitors of binding or entry into cells for Marburg Virus. Marburg virus pseudotyped entry inhibition, cell reporter. Potency, µM (series often up to 37.8 µM), hits mostly inhibitors. actives 1.8% (n = 300,000). AID 540276, 2011; calls by dose curve; tested in HEK293 cells
FMDV inh – High Throughput Screening for Foot and Mouth Disease Virus Antivirals; FMDV antiviral cell-based qHTS; Potency, µM (titrated, usually from 57.9 µM), actives largely listed as inhibitors; actives 1.2% (n = 410,000); AID 1159524, 2015; calls by dose curve; tested in HEK293T cells; further: read-out not given here; nearly all actives have a fitted effect of over 45% in size
VACV mCherry inh – qHTS for Stage-Specific Inhibitors of Vaccinia Orthopoxvirus: mCherry Reporter Primary qHTS | AID 720579, 2013 | Vaccinia virus mCherry reporter infection, fluorescence | Potency, µM (titrated, usually from 36.5 µM), most hits filed as inhibitors | actives 0.63% (n = 310,000); calls by dose curve; tested in A549 cells; further: nearly all actives have a fitted effect of over 35% in size
Vaccinia Venus – qHTS for Stage-Specific Inhibitors of Vaccinia Orthopoxvirus: Venus Reporter Primary qHTS. Vaccinia virus Venus reporter expression, fluorescence. Potency, µM (highest dose often 36.5 µM), actives largely listed as inhibitors. actives 0.46% (n = 330,000); calls by dose curve; tested in A549 cells; further: nearly all actives have a fitted effect of over 30% in size
Hits are given with their value; - = inactive; ? = inconclusive; . = no result shown.

SMILES | LASV entry inh | HCV inh | Marburg entry inh | FMDV inh | VACV mCherry inh | Vaccinia Venus
Cc1ccc(C(c2nnnn2CCc2ccccc2)N2CCC(C)CC2)cc1 (centres undefined) | ? | ? | ? | ? | - | -
O=C(Nc1cccnc1)c1ccc(Cl)c(S(=O)(=O)N2CCc3ccccc32)c1 | - | - | - | - | - | -
NC(=O)c1ccc(Oc2ccc3ccc(=O)oc3c2)c([N+](=O)[O-])c1 | - | - | ? | - | - | -
CCN(CC)S(=O)(=O)c1cccc(S(=O)(=O)c2cccc(S(=O)(=O)N(CC)CC)c2)c1 | ? | 11µM | ? | - | . | .
O=C(NN/C(=N/S(=O)(=O)c1ccc(Cl)cc1)c1ccccc1)c1cccc(Cl)c1 | . | - | - | - | - | -
CCOC(=O)c1c(C)[nH]c(C(=O)CSc2ccccc2)c1C | 18µM | ? | ? | - | . | -
CC1CCN(C(C)C(=O)Nc2ccccc2-c2ccccc2)CC1 (centres undefined) | - | - | 12µM | ? | - | -
CC(C)OC(=O)c1ccc(NC(=O)c2ccccc2)cc1 | ? | - | ? | - | - | -
N#CCC(=O)N/N=C\c1cccc(OC/C=C/c2ccccc2)c1 | ? | ? | ? | - | - | -
Cc1nc2ccc(NC(=O)c3cc(S(=O)(=O)N(C)c4ccccc4)ccc3Cl)cc2s1 | - | ? | ? | ? | - | -
O=C(NC1CCCCCCC1O)c1ccccc1 (centres undefined) | - | - | ? | - | - | -
COc1ccccc1OCC(=O)Nc1cc(S(=O)(=O)N2CCOCC2)ccc1N1CCCCC1 | ? | 12.6µM | ? | - | ? | -
CCOC(=O)Cn1cc(C=C2C(=O)N(C)C(=O)N(C)C2=O)c2ccccc21 | - | - | - | - | - | -
C=CC[C@H]1CC(C)=C[C@H](CC=C)N1C(=O)c1cc(COc2ccccc2SC)on1 | ? | 13µM | - | ? | - | -
Cc1nnc2n(Cc3ccccc3)c(=O)c3c4c(sc3n12)CN(Cc1ccccc1)CC4 | . | . | - | . | . | .
CCOC(=O)N=Nc1c(O)n(CC(=O)OC)c2ccccc12 | - | - | - | - | - | -
COc1ccc(/C=N/Nc2cc(C)nc3ccc(Br)cc23)cc1 | ? | 6.3µM | 4.5µM | - | ? | -
COc1ccc(C(=O)N2CCN(Cc3ccccc3)CC2)cc1[N+](=O)[O-] | . | ? | . | - | . | .
COc1ccc(CCNC(=O)Cc2c(C)c3ccc(O)c(C)c3oc2=O)cc1OC | - | . | - | - | - | -
Cc1cccc(Nc2cc(=O)n(C)c(=O)n2C)c1 | . | . | . | - | - | -
O=C(c1ccc2ncsc2c1)N1CCN(c2nc3ccccc3s2)CC1 | ? | 5.62µM | - | ? | ? | -
COc1cc(C(C)=O)ccc1COc1ccc(C(=O)OCC(=O)NC(C)(C)C)cc1OC | ? | - | ? | 20µM | - | -
O=C(Nc1ccccc1N1CCN(C(=O)c2ccccc2)CC1)c1cc(Br)ccc1Cl | ? | ? | ? | - | . | .
Cc1ccccc1NC(=O)c1sc2nc3c(c(-c4ccco4)c2c1N)CCC3 | - | 4µM | - | - | - | -
COc1ccc([C@H]2CC(=O)C=C(c3cccc4c3Oc3ccccc3S4)C2)cc1OC | . | 13µM | . | ? | ? | ?
SMILES | LASV entry inh | HCV inh | Marburg entry inh | FMDV inh | VACV mCherry inh | Vaccinia Venus
O=C(Nc1ccc(-c2cn3ccccc3n2)cc1)c1cccs1 | ? | ? | 15µM | - | - | -
N#CC(C#N)=C1C=CC=CN1/C(=C\c1ccco1)C(=O)c1ccccc1 | ? | ? | 25µM | ? | ? | ?
O=C(NCc1cccnc1)NC1(C(F)(F)F)Oc2ccc(Cl)cc2O1 (centres undefined) | . | 10µM | . | ? | ? | ?
CC1CCN(CCCNC(=O)c2ccc3c(Cl)c4c(nc3c2)CCCC4)CC1 | ? | 8.9µM | 10µM | - | - | -
CC1=C[C@@H](COCc2ccccc2)O[C@@]2(C1)C(=O)N(Cc1ccc(Br)cc1)c1ccccc12 | ? | . | - | . | . | .
CCOC(=O)c1cccc(Nc2ccc3cc(S(=O)(=O)N4CCCCC4)ccc3n2)c1 | ? | . | . | - | - | -
O=C(NC1CCN(S(=O)(=O)c2cccc([N+](=O)[O-])c2)CC1)C1CCCCC1 | - | - | - | - | - | -
Cc1ccc(S(=O)(=O)c2cccc(S(=O)(=O)N3CCCC3)c2)cc1S(=O)(=O)N1CCCC1 | ? | 16µM | ? | - | . | .
CCC(C)Sc1ccc(-c2nc3ccc(C)cn3c2NC2CCCCC2)cc1 (centres undefined) | . | - | . | - | 8.9µM | ?
S=Cc1nc2ccccc2[nH]1 | . | . | . | . | - | -
NC(N)=N/N=C/c1ccc(N(c2ccccc2)c2ccccc2)cc1 | . | ? | . | 32µM | ? | 10µM
O=C(Cc1ccccc1)N/N=C/c1ccc([N+](=O)[O-])s1 | ? | 11µM | ? | ? | . | ?
O=C(C[C@H]1C[C@H](C(=O)N2CCCCC2)[C@@]2(CCc3ccccc3)c3[nH]c4cc(-c5ccco5)ccc4c3CCN2C1=O)NCCN1CCOCC1 | . | ? | . | - | ? | 10µM
Cn1ncc(Cl)c1C(=O)N/N=C/c1cc2c(cc1[N+](=O)[O-])OCO2 | - | - | - | - | . | .
CCN(CC)S(=O)(=O)c1ccc(N/N=C/c2ccc(O)cc2O)nc1 | 2.31µM | ? | 3.26µM | - | 3.98µM | ?
Cn1cnc2c(=O)oc3ccc(S(=O)(=O)Nc4ccc(F)cc4)cc3c21 | - | . | . | - | - | -
CCC(=O)Nc1cccc(-c2nc3ccccc3o2)c1 | - | ? | - | - | - | -
Cc1ccc(/C=N/NC(=O)c2cc(C)oc2C)cc1 | ? | ? | 10µM | - | - | -
Clc1ccc(C(c2ccc(Cl)cc2)n2cc[n+](CC(OCc3ccc(Cl)cc3Cl)c3ccc(Cl)cc3Cl)c2)cc1 (centres undefined) | . | ? | 13µM | ? | ? | 11µM
O=C(COc1ccc(S(=O)(=O)NC2CCCCC2)cc1)N1CCN(c2cccc(Cl)c2)CC1 | ? | 7.1µM | ? | ? | . | .
CCc1ccc(NC(=O)Cn2cc(S(=O)(=O)N3CCCC3)c(S(=O)(=O)N3CCCC3)c2)cc1 | ? | . | . | - | - | -
COc1ccc(-c2sc3ccc(N4CCOCC4)cc3c2C#CC2(O)CCCCC2)cc1 | . | 2.8µM | . | ? | ? | ?
CCOc1ccc(N2C(=O)CC(N)C2=O)cc1 (centres undefined) | - | 5.01µM | - | - | . | -
CCN(CC)S(=O)(=O)c1ccc2[nH]cc(C(=O)NCCC3=CCCCC3)c(=O)c2c1 | 1.26µM | 11.2µM | 11.2µM | 14.1µM | . | ?
O=c1oc(-c2ccccc2)cc(Cl)c1Cl | ? | ? | 11µM | 25µM | - | -
CNC(=O)[C@@H]1C[C@H](NC2CCCCCCC2)CN1Cc1cccc(OC)c1OC | . | . | . | - | - | -
COCc1ccc(CN2Cc3ccccc3OC(c3ccccc3F)C2)o1 (centres undefined) | . | . | . | - | - | -
C[C@]12CC[C@H]3C(CCC4(O)CC(O)CC[C@]34C=O)C1=CC[C@H]2c1ccc(=O)oc1 (some centres undefined) | . | - | . | - | . | .
Cc1[nH]c2ccccc2c1C(=O)CSc1nc2cc(S(=O)(=O)N3CCCCC3)ccc2o1 | ? | 7.1µM | 7.3µM | - | . | .
Cc1ccc(O)c(NC(=O)CCSc2nc(-c3ccco3)cc(C(F)(F)F)n2)c1 | - | . | - | - | ? | -
